MCF10A rereplic = inducers of DNA re-replication in MCF 10A breast cells; MCF 10A DNA re-replication, Hoechst nuclear intensity, 48 h; Potency, µM (highest dose often 46.1 µM), for the others: at the top dose activity, positive = re-replication, hits mostly activators; hit rate 2.9% among 350,000; AID 624296; further: % of control where 0% means no effect; nearly all actives have a fitted effect of over 50% in size
SW480 rerep = inducers of DNA re-replication in SW480 colon cancer cells; AID 624297; SW480 DNA re-replication, Hoechst DNA content imaging, 48 h; hit rate 1.8% among 340,000; Potency, µM (series often up to 46.1 µM), inactives show at the top dose re-replication activation, most hits filed as activators; further: % of control where 0% means no effect; nearly all actives have a fitted effect of over 55% in size
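Treated cells incubate 48 hr (37 C, 5% CO2), are stained 40 min with Hoechst, and nuclear fluorescence is enumerated; a rise in nuclei with high DNA signal marks re-replication.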
KB-V1 MDR tox = KB-V1 MDR subline cytotoxicity | KB-V1 MDR cells viability, CellTiter-Glo, 72 h | hit rate 3.4% among 400,000 | AID 1347076 | Potency, µM (doses to about 46.1 µM), usual class: cytotoxic; further: on the % scale 0 is the no-effect control and ±100 the full control effect; nearly all actives have a fitted effect of over 60% in size
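KB-V1 MDR subline cells in DMEM (phenol-red free, 10% FBS) exposed to compounds in qHTS concentration series for 72 h at 37 degrees C. Viability read by CellTiter-Glo luminescence; concentration-effect curves fitted after normalization and correction.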
PINK1 modulator = PINK1 expression modulation | PINK1 immunofluorescence, high-content cytometry, 24 h | Potency, µM (doses to about 76.6 µM), inactives show at the highest dose activation (PINK1 increase), hits mostly activators | hit rate 0.2% among 410,000 | AID 624263; active means well fitted activation curve with a large enough effect; inconclusive means small, poorly fitted or top-dose-only effect; cell line not stated here; further: % of control where 0% means no effect; nearly all actives have a fitted effect of over 65% in size
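PINK1 protein, normally rapidly degraded, was detected by immunofluorescence after 24 hour compound treatment of a stable cell line. Titration data (5 concentrations) came from laser-scanning cytometry, with CCCP-treated wells as controls.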
KB-3-1 tox = kills parental KB-3-1 adenocarcinoma cells | AID 1347075 | Potency, µM (highest dose often 46.1 µM), usual class: cytotoxic | KB-3-1 viability, CellTiter-Glo ATP luminescence, 72 h | hit rate 1.4% among 400,000; further: on the % scale 0 is the no-effect control and ±100 the full control effect; nearly all actives have a fitted effect of over 60% in size
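KB-3-1 cells, DMEM (no phenol red) + 10% FBS; compound by pin transfer, 72 h, 37 °C. Readout: CellTiter-Glo luminescence after 10 min. Data normalized, curve-fitted.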
Starred values were filed as active, the others as inactive; [ ] = remark or other dose. The list is not random: actives were taken first. Their share in the collection is about 6.7%. Unless noted, the call rests on the fitted dose curve; in most records, active means well fitted curve in the direction sought with a large enough effect; inconclusive means small, poorly fitted or top-dose-only effect, or another doubt; inactive means no such curve, though single readings can be large; an effect the other way counts as inactive or inconclusive. Potency means the concentration at half of the fitted maximal effect.

CCCc1ccc(-c2cc(C(=O)N/N=C/c3ccc([N+](=O)[O-])o3)c3ccccc3n2)cc1 was read as MCF10A rereplic 5.01µM*, SW480 rerep 7.08µM*, KB-V1 MDR tox 8.2µM*, PINK1 modulator 2.4% and KB-3-1 tox 11.6µM*.
`CCCCOc1ccc(C(=O)NCC(=O)N2CCN(C/C=C/c3ccccc3)CC2)cc1` gave KB-V1 MDR tox inconclusive, PINK1 modulator 2.7% and KB-3-1 tox inactive.
Screening Cc1sc2ncnc(OCC(=O)c3ccc(S(=O)(=O)N4CCCC4)cc3)c2c1C returned MCF10A rereplic 5.8%, SW480 rerep 4.0%, KB-V1 MDR tox 4.61µM*, PINK1 modulator -0.4%[38.3 µM] and KB-3-1 tox inconclusive.
Screening COc1ccc(Nc2ncnc3sc(-c4ccccc4)cc23)cc1 returned MCF10A rereplic inconclusive, SW480 rerep 7.3%, KB-V1 MDR tox 20.6µM*, PINK1 modulator 5.7%[38.3 µM] and KB-3-1 tox inconclusive.
`Cc1ccccc1-n1c(=O)c(C#N)cc2c(=O)n3ccccc3nc21` gave MCF10A rereplic inconclusive, SW480 rerep inconclusive, KB-V1 MDR tox inactive and KB-3-1 tox inactive.
Cc1ccc2[nH]c(=O)c(CN(CCc3ccccc3)Cc3nnnn3CC3CCCO3)cc2c1 (configuration not stated) was read as MCF10A rereplic -8.5%, SW480 rerep 1.3%, KB-V1 MDR tox 14.6µM*, PINK1 modulator 1.6%[38.3 µM] and KB-3-1 tox inactive.
Screening COc1cc(/C=C(/C(=O)O)c2ccc(-c3ccccc3)cc2)cc(OC)c1OC returned MCF10A rereplic 14.6µM*, SW480 rerep 20.6µM*, KB-V1 MDR tox inconclusive, PINK1 modulator 7.3% and KB-3-1 tox inconclusive.
Screening C/C(=N\NC(=O)c1cccnc1)c1cc(C)oc1C returned MCF10A rereplic 7.1%, SW480 rerep 20.6µM*, KB-V1 MDR tox inactive, PINK1 modulator -0.2% and KB-3-1 tox inactive.
`Cc1cccc(NC(=O)C2CCCN(S(=O)(=O)c3c(C)[nH]c(=O)[nH]c3=O)C2)c1C` (configuration not stated) gave KB-V1 MDR tox inactive, PINK1 modulator -0.4% and KB-3-1 tox inactive.
For COC(=O)c1ccc(/C=N/Nc2nc(-c3ccc(C)cc3)cs2)cc1 the results were MCF10A rereplic inconclusive, SW480 rerep 1.8%, KB-V1 MDR tox inactive, PINK1 modulator 3.1% and KB-3-1 tox inactive.
`Cc1ccc(C(CC(=O)c2ccco2)SCCO)cc1` (configuration not stated) gave MCF10A rereplic inconclusive, SW480 rerep inconclusive, KB-V1 MDR tox inconclusive, PINK1 modulator -2.7% and KB-3-1 tox inactive.
COC(=O)c1sc(NC(=O)c2cc(-c3ccccc3)nc3ccccc23)c(C#N)c1C was read as MCF10A rereplic inconclusive, SW480 rerep 23.1%, KB-V1 MDR tox 1.64µM*, PINK1 modulator 5.62µM* and KB-3-1 tox 1.46µM*.
`CCN(C[C@H]1N[C@@](Cc2ccccc2)(C(=O)OC)[C@H]2C(=O)N(C)C(=O)[C@@H]12)C(C)=O` gave MCF10A rereplic -2.3%, SW480 rerep inconclusive, KB-V1 MDR tox inactive, PINK1 modulator -1.7% and KB-3-1 tox inactive.
Screening O=C(c1ccccn1)N1N=C2/C(=C/c3ccccc3)CCCC2C1c1ccccc1 (configuration not stated) returned MCF10A rereplic 0.1%, SW480 rerep inconclusive, KB-V1 MDR tox inactive, PINK1 modulator 0.2% and KB-3-1 tox inactive.
`O=C(Nc1nc(-c2ccncc2)cs1)c1ccco1` gave MCF10A rereplic 26.0%, SW480 rerep -8.8%[9.22 µM], KB-V1 MDR tox inconclusive, PINK1 modulator -0.2% and KB-3-1 tox inactive.
`CCCCn1c(NC(=O)CC)c(C#N)c2nc3ccccc3nc21` gave MCF10A rereplic 7.8%, SW480 rerep -5.0%, KB-V1 MDR tox inactive, PINK1 modulator -0.6% and KB-3-1 tox inactive.
For O=C(CCl)N1CCN(S(=O)(=O)c2ccc3c(c2)CCC3)CC1 the results were MCF10A rereplic inconclusive, SW480 rerep inconclusive, KB-V1 MDR tox inconclusive, PINK1 modulator -1.4% and KB-3-1 tox inconclusive.
For CCC(=O)Nc1nn(CC(C)C)c2nc3ccc(C)cc3cc12 the results were MCF10A rereplic inconclusive, SW480 rerep 18.4µM*, KB-V1 MDR tox inactive, PINK1 modulator 6.0% and KB-3-1 tox inactive.
Screening Clc1ccc(CN2C3=NCCCN3c3ccccc32)cc1 returned MCF10A rereplic 5.5%, SW480 rerep -1.9%, KB-V1 MDR tox inactive, PINK1 modulator -0.4% and KB-3-1 tox inconclusive.
`O=C(/C(=C/c1ccccc1Cl)c1ccccc1)N1CCOCC1` gave MCF10A rereplic 14.5%, SW480 rerep -0.3%, KB-V1 MDR tox 23.1µM*, PINK1 modulator 2.2% and KB-3-1 tox inactive.
For Cc1ccccc1S(=O)(=O)N(C)C[C@H]1OCc2cn(nn2)CCCC(=O)N([C@H](C)CO)C[C@@H]1C the results were KB-V1 MDR tox inactive, PINK1 modulator 8.7% and KB-3-1 tox inactive.
Screening CCOC(=O)CC(=O)Nc1ncnc2c1C(c1ccccc1)c1c(ccc3ccccc13)O2 (configuration not stated) returned MCF10A rereplic -17.6%, SW480 rerep 0.9%, KB-V1 MDR tox inactive, PINK1 modulator 3.6% and KB-3-1 tox inactive.
For CC(=O)N1CCc2cc(S(=O)(=O)NCCC(=O)N3CCN(Cc4ccccc4)CC3)ccc21 the results were MCF10A rereplic 25.9%, SW480 rerep 2.5%, KB-V1 MDR tox 16.4µM*, PINK1 modulator -0.4%[38.3 µM] and KB-3-1 tox inconclusive.
For O=C(NCC1CCCN1S(=O)(=O)c1cccs1)c1ccc(Cl)cc1 (configuration not stated) the results were MCF10A rereplic 12.8%, SW480 rerep -16.0%, KB-V1 MDR tox inconclusive, PINK1 modulator 0.1% and KB-3-1 tox inactive.
`COc1cccc(C2CC(c3cccc(NS(C)(=O)=O)c3)=NN2C(=O)c2ccccc2)c1OC` (configuration not stated) gave MCF10A rereplic 12.8%, SW480 rerep inconclusive, KB-V1 MDR tox 13µM*, PINK1 modulator 0.9% and KB-3-1 tox inactive.
`COc1cc(NC(=O)c2cc(-c3cccc(O)c3)on2)cc(OC)c1OC` gave MCF10A rereplic 12.8%, SW480 rerep -3.0%, KB-V1 MDR tox inactive, PINK1 modulator 3.8% and KB-3-1 tox 11.6µM*.
O=C(NCCC1CCCCN1S(=O)(=O)c1cccs1)C(=O)Nc1cccc(F)c1 (configuration not stated) was read as MCF10A rereplic inconclusive, SW480 rerep -3.0%, KB-V1 MDR tox 16.4µM*, PINK1 modulator -1.1% and KB-3-1 tox inactive.
`COc1ccc(C(=O)c2no[n+]([O-])c2C(=O)c2ccc(OC)cc2)cc1` gave MCF10A rereplic 9.2µM*, SW480 rerep inconclusive, KB-V1 MDR tox inconclusive, PINK1 modulator 4.1% and KB-3-1 tox inconclusive.
For OC(C1=CC(=Cc2ccncc2)c2ccccc21)c1ccncc1 (configuration not stated) the results were MCF10A rereplic 15.4%, SW480 rerep -6.5%, KB-V1 MDR tox inconclusive, PINK1 modulator 6.8% and KB-3-1 tox inactive.
For Cc1c(C)c2ccc(OCC(=O)N(C)C)c(C)c2oc1=O the results were MCF10A rereplic -12.0%, SW480 rerep 0.9%[9.22 µM], KB-V1 MDR tox inactive, PINK1 modulator -1.6% and KB-3-1 tox inactive.
